Experiment: qHTS drug screen for cell cycle checkpoint inhibitors in PARPi-resistant BRCA-mutant ovarian cancer cell lines. (AID 1963452)
Settings: PEO1/OlaR viability, CellTiter-Glo luminescence, 96 h; measured here: PEO4 Z-AUC; stronger effect = lower value
Summary of the method: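 PEO1, PEO4 and PEO1/OlaR ovarian cancer cells, 600 per well, exposed 96 h at 37C to a dilution series. Viability read by CellTiter-Glo luminescence, normalized to DMSO and empty wells; activity summarized as Z-AUC.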
For `CCc1ccc2nc(Nc3cc(Cc4ccccc4)nc(NC4CCC(O)CC4)n3)sc2c1` (stereo not given), the Z-AUC was -0.703.
Molecule `Cc1cc(O[C@@H](CCC(F)(F)F)c2ccc(C(=O)NCCC(=O)O)cc2)cc(C)c1-c1ccc(C(C)(C)C)cc1` has a Z-AUC of -0.261.
In the case of `CNC(=O)CCc1cc(-c2ccc(-c3ccc(C(F)(F)F)cc3)cc2)n(-c2ccc(N3CCNCC3)cc2)n1`, the Z-AUC is reported as 0.197.
In the case of `CN1CCN(CCCNc2ncc(Cl)c(-c3cc4c(C(=O)NC5CC5)cccc4s3)n2)CC1`, the Z-AUC is reported as -0.0901.
With `CO[C@H]1/C=C/O[C@@]2(C)Oc3c(C)c(O)c4c(O)c(c(/C=N/N5CCN(C)CC5)c(O)c4c3C2=O)NC(=O)/C(C)=C\C=C\[C@H](C)[C@H](O)[C@@H](C)[C@@H](O)[C@@H](C)[C@H](OC(C)=O)[C@@H]1C` the Z-AUC was 1.29.
